# According to PubChem BioAssay AID1159580 (chemical genetic matrix, 2015):
# Screen size: about 5,500 compounds; about 2,000 (36%) were called active. Another 18% or so got no clear call; they are omitted. The list shows a part of the results. Values without a mark were called inactive. No stated cut-off is given here; in the data, active means normalized growth mostly below about 0.91 (no sharp cut-off); inconclusive means no clear call, values can overlap the other calls; inactive means mostly above about 0.92.
# Assay: chemical genetic growth profiling, strain panel (AID 1159580);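 further: tested at 20 µM; growth read once vehicle control cultures reached saturation at 30 °C; 1 = growth at the plate median or of vehicle wells; lower values mean less growth of the strain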
# Conditions: growth OD
compound,measurement,setting,value
CCC(=O)OCC(=O)[C@@]1(OC(=O)CC)[C@@H](C)CC2C3CCC4=CC(=O)C=C[C@]4(C)C3(F)[C@@H](O)C[C@@]21C (some centres undefined),normalized growth,"S. cerevisiae deletion strains, locus YJR043C, strain POL32, active compounds read low",0.841 (active)
same,normalized growth,"S. cerevisiae deletion strains, locus YJR066W, strain TOR1, active compounds read low",0.989
same,normalized growth,"S. cerevisiae deletion strains, locus YJR075W, strain HOC1, active compounds read low",0.945
same,normalized growth,"S. cerevisiae deletion strains, locus YKL009W, strain mrt4, active compounds read low",0.891
same,normalized growth,"S. cerevisiae deletion strains, locus YKL068W, active compounds read low",0.958
same,normalized growth,"S. cerevisiae deletion strains, locus YKL085W, strain MDH1 (second series), active compounds read low",0.959
same,normalized growth,"S. cerevisiae deletion strains, locus YKL085W, strain MDH1, active compounds read low",0.959
same,normalized growth,"S. cerevisiae deletion strains, locus YKL160W, strain elf1, active compounds read low",1.01
same,normalized growth,"S. cerevisiae deletion strains, locus YKR001C, strain vps1, active compounds read low",0.916
same,normalized growth,"S. cerevisiae deletion strains, locus YKR026C, strain gcn3, active compounds read low",0.997
same,normalized growth,"S. cerevisiae deletion strains, locus YKR091W, strain srl3, active compounds read low",0.997
same,normalized growth,"S. cerevisiae deletion strains, locus YLL001W, strain dnm1, active compounds read low",1.01
same,normalized growth,"S. cerevisiae deletion strains, locus YLL026W, active compounds read low",1.01
same,normalized growth,"S. cerevisiae deletion strains, locus YLL041C, strain sdh2, active compounds read low",0.994
same,normalized growth,"S. cerevisiae deletion strains, locus YLR027C, strain aat2, active compounds read low",0.999
same,normalized growth,"S. cerevisiae deletion strains, locus YLR039C, strain RIC1, active compounds read low",0.85
same,normalized growth,"S. cerevisiae deletion strains, locus YLR058C, strain SHM2, active compounds read low",0.943
same,normalized growth,"S. cerevisiae deletion strains, locus YLR102C, strain apc9, active compounds read low",0.973
same,normalized growth,"S. cerevisiae deletion strains, locus YLR113W, strain HOG1, active compounds read low",1.05
same,normalized growth,"S. cerevisiae deletion strains, locus YLR221C, strain rsa3, active compounds read low",1.01
same,normalized growth,"S. cerevisiae deletion strains, locus YLR258W, strain gsy2, active compounds read low",0.997
same,normalized growth,"S. cerevisiae deletion strains, locus YLR262C, strain YPT6 (second series), active compounds read low",1
same,normalized growth,"S. cerevisiae deletion strains, locus YLR262C, strain YPT6, active compounds read low",0.772
same,normalized growth,"S. cerevisiae deletion strains, locus YLR268W, strain sec22, active compounds read low",0.915
same,normalized growth,"S. cerevisiae deletion strains, locus YLR320W, strain mms22, active compounds read low",1.02
same,normalized growth,"S. cerevisiae deletion strains, locus YLR330W, strain CHS5, active compounds read low",0.898 (active)
same,normalized growth,"S. cerevisiae deletion strains, locus YLR342W, strain FKS1 (second series), active compounds read low",0.741 (active)
same,normalized growth,"S. cerevisiae deletion strains, locus YLR342W, strain FKS1, active compounds read low",1.01
same,normalized growth,"S. cerevisiae deletion strains, locus YLR357W, strain rsc2, active compounds read low",1.02
same,normalized growth,"S. cerevisiae deletion strains, locus YLR370C, strain arc18, active compounds read low",1
same,normalized growth,"S. cerevisiae deletion strains, locus YLR371W, strain rom2, active compounds read low",0.95
same,normalized growth,"S. cerevisiae deletion strains, locus YLR384C, strain iki3, active compounds read low",0.998
same,normalized growth,"S. cerevisiae deletion strains, locus YLR418C, strain cdc73, active compounds read low",0.777 (active)
same,normalized growth,"S. cerevisiae deletion strains, locus YML016C, strain PPZ1, active compounds read low",0.967
same,normalized growth,"S. cerevisiae deletion strains, locus YML032C, strain rad52, active compounds read low",0.843 (active)
same,normalized growth,"S. cerevisiae deletion strains, locus YML120C, strain ndi1, active compounds read low",0.995
same,normalized growth,"S. cerevisiae deletion strains, locus YML124C, strain tub3, active compounds read low",0.953
same,normalized growth,"S. cerevisiae deletion strains, locus YMR058W, strain fet3, active compounds read low",0.997
same,normalized growth,"S. cerevisiae deletion strains, locus YMR078C, strain ctf18, active compounds read low",0.925
same,normalized growth,"S. cerevisiae deletion strains, locus YMR125W, strain sto1, active compounds read low",0.984
same,normalized growth,"S. cerevisiae deletion strains, locus YMR129W, active compounds read low",0.99
same,normalized growth,"S. cerevisiae deletion strains, locus YMR205C, strain PFK2, active compounds read low",1.02
same,normalized growth,"S. cerevisiae deletion strains, locus YMR223W, strain ubp8, active compounds read low",0.876 (active)
same,normalized growth,"S. cerevisiae deletion strains, locus YMR231W, strain pep5, active compounds read low",1.02
same,normalized growth,"S. cerevisiae deletion strains, locus YMR307W, strain GAS1, active compounds read low",0.642
same,normalized growth,"S. cerevisiae deletion strains, locus YNL067W, strain RPL9B, active compounds read low",0.994
same,normalized growth,"S. cerevisiae deletion strains, locus YNL071W, strain lat1, active compounds read low",0.998
same,normalized growth,"S. cerevisiae deletion strains, locus YNL128W, strain TEP1, active compounds read low",0.941
same,normalized growth,"S. cerevisiae deletion strains, locus YNL153C, strain GIM3, active compounds read low",0.945
same,normalized growth,"S. cerevisiae deletion strains, locus YNL183C, strain NPR1, active compounds read low",0.974
same,normalized growth,"S. cerevisiae deletion strains, locus YNL209W, strain ssb2, active compounds read low",0.994
same,normalized growth,"S. cerevisiae deletion strains, locus YNL233W, strain BNI4, active compounds read low",0.902
same,normalized growth,"S. cerevisiae deletion strains, locus YNL248C, strain rpa49, active compounds read low",0.994
same,normalized growth,"S. cerevisiae deletion strains, locus YNL250W, strain rad50, active compounds read low",0.907
same,normalized growth,"S. cerevisiae deletion strains, locus YNL271C, strain bni1, active compounds read low",0.951
same,normalized growth,"S. cerevisiae deletion strains, locus YNL298W, strain CLA4, active compounds read low",0.942
same,normalized growth,"S. cerevisiae deletion strains, locus YNL307C, strain MCK1, active compounds read low",0.835 (active)
same,normalized growth,"S. cerevisiae deletion strains, locus YNL322C, strain KRE1 (second series), active compounds read low",0.982
same,normalized growth,"S. cerevisiae deletion strains, locus YNR049C, strain mso1, active compounds read low",0.999
same,normalized growth,"S. cerevisiae deletion strains, locus YNR052C, strain pop2, active compounds read low",0.955
same,normalized growth,"S. cerevisiae deletion strains, locus YOL012C, strain htz1",1.01
same,normalized growth,"S. cerevisiae deletion strains, locus YOL147C, strain pex11, active compounds read low",0.958
same,normalized growth,"S. cerevisiae deletion strains, locus YOR001W, strain rrp6, active compounds read low",0.992
same,normalized growth,"S. cerevisiae deletion strains, locus YOR061W, strain CKA2, active compounds read low",0.93
same,normalized growth,"S. cerevisiae deletion strains, locus YOR069W, strain VPS5, active compounds read low",0.973
same,normalized growth,"S. cerevisiae deletion strains, locus YOR070C, strain gyp1, active compounds read low",1
same,normalized growth,"S. cerevisiae deletion strains, locus YOR080W, strain dia2, active compounds read low",1.01
same,normalized growth,"S. cerevisiae deletion strains, locus YOR083W, strain WHI5, active compounds read low",1
same,normalized growth,"S. cerevisiae deletion strains, locus YOR106W, strain vam3, active compounds read low",0.995
same,normalized growth,"S. cerevisiae deletion strains, locus YOR136W, strain idh2, active compounds read low",0.981
same,normalized growth,"S. cerevisiae deletion strains, locus YOR144C, strain elg1, active compounds read low",0.953
same,normalized growth,"S. cerevisiae deletion strains, locus YOR184W, strain ser1, active compounds read low",0.838 (active)
same,normalized growth,"S. cerevisiae deletion strains, locus YOR231W, strain MKK1, active compounds read low",0.994
same,normalized growth,"S. cerevisiae deletion strains, locus YOR265W, strain rbl2, active compounds read low",1.01
same,normalized growth,"S. cerevisiae deletion strains, locus YOR270C, strain vph1, active compounds read low",0.887
same,normalized growth,"S. cerevisiae deletion strains, locus YOR290C, strain snf2, active compounds read low",0.981
same,normalized growth,"S. cerevisiae deletion strains, locus YOR316C, strain cot1, active compounds read low",0.961
same,normalized growth,"S. cerevisiae deletion strains, locus YPL051W, strain arl3, active compounds read low",1
same,normalized growth,"S. cerevisiae deletion strains, locus YPL055C, strain LGE1, active compounds read low",0.853
same,normalized growth,"S. cerevisiae deletion strains, locus YPL078C, strain atp4, active compounds read low",0.996
same,normalized growth,"S. cerevisiae deletion strains, locus YPL106C, strain sse1, active compounds read low",1.03
same,normalized growth,"S. cerevisiae deletion strains, locus YPL240C, strain hsp82, active compounds read low",0.997
same,normalized growth,"S. cerevisiae deletion strains, locus YPL256C, strain CLN2, active compounds read low",0.998
same,normalized growth,"S. cerevisiae deletion strains, locus YPR119W, strain clb2, active compounds read low",0.953
same,normalized growth,"S. cerevisiae deletion strains, locus YPR141C, strain kar3, active compounds read low",0.964
same,normalized growth,"S. cerevisiae deletion strains, locus YPR163C, strain tif3, active compounds read low",0.942
same,normalized growth,"S. cerevisiae deletion strains, locus YPR167C, strain met16, active compounds read low",0.936
same,normalized growth,"S. cerevisiae deletion strains, strain wtn01, active compounds read low",0.959
same,normalized growth,"S. cerevisiae strains, strain wild type, active compounds read low",0.929
